Molecules are shown by their SMILES. In all, about 11,000 compounds went through this assay and about 310 (2.8%) were called active. No stated cut-off is given here; in the data, active means activity change below about -85%; inactive means the rest. The list comes from a sample in which actives are over-represented; it also holds similar structures and randomly drawn compounds.

In the assay the test system is intestinal alkaline phosphatase [Mus musculus]. As to the kind of experiment: mouse intestinal phosphatase enzyme activation – biochemical, luminescence, single concentration, confirmation (AID 434970). The settings on record: purified mouse IAP, CDP-Star luminescence, 30 min, at 10 µM; activation factor: measured here: IAP activation factor, stronger effect = higher value; activity change, negative = activation: stronger effect = lower value.
Turning to `O=S(=O)(Nc1ccccc1)c1ccc(Oc2ncc(C(F)(F)F)cc2Cl)cc1`, the activation factor turned out to be 0.903 and the activity change, negative = activation is 9.65% (inactive).
On the same counts, the results for `O=C(Nc1cccc(Cl)c1)Nc1cc(S(=O)(=O)N2CCCCC2)ccc1Cl` are 2.08 and -108% (active).
For the compound `COc1ccc(C(=O)Nc2ccccc2C(=O)N/N=C/c2cccc3ccccc23)cc1`, the activation factor came to 1.02 and the activity change, negative = activation was -1.95% (inactive).
For `CCOC(=O)c1[nH]c(C)c(CN(CCc2ccccc2)C(=O)CCC(=O)O)c1C`, the activation factor came to 0.977 and the activity change, negative = activation was 2.3% (inactive).
On the same counts, the results for `COc1cccc(NC(=S)NC2CC3CCCC(C2)N3CC(C)C)c1` (centres undefined) are 1.72 and -71.5% (inactive).
Turning to `C#CCOCCOCCOCCNc1nc(N2CCN(C(=O)CCCCCCCCCCNC(=O)[C@@H](CCC(=O)O)n3cc(CCCCCN)nn3)CC2)nc(N2CCN(C(=O)CCCCCCCCCCNC(=O)[C@H]([C@@H](C)CC)n3cc(CCCCCN)nn3)CC2)n1`, the activation factor is 2.75 and the activity change, negative = activation was -176% (active).
Regarding `Cc1ccc(S(=O)(=O)N2C[C@@H]3[C@H]4CC[C@H](C4)[C@@H]3[C@@H](C)[C@@H]2c2ccn([Si](C(C)C)(C(C)C)C(C)C)c2)cc1`, the activation factor stood at 0.986 and the activity change, negative = activation was 1.35% (inactive).
Consider `O=C(c1cc(NC(=O)C23CC4CC(CC(C4)C2)C3)cc(NC(=O)C23CC4CC(CC(C4)C2)C3)c1)N1CCCCC1`, for which the activation factor was 2.06 and the activity change, negative = activation is -106% (active).
In the case of `Cc1occc1-c1nnc(SCC(=O)Nc2ccc3c(c2)OCO3)n1CC1CCCO1` (centres undefined), the activation factor stood at 0.919 and the activity change, negative = activation was 8.1% (inactive).
On to `O=C(NCC1CC1(Cl)Cl)Nc1ccc(Cl)c(Cl)c1` (centres undefined), for which the activation factor was found to be 2.53 and the activity change, negative = activation is -153% (active).
For the compound `Cc1csc(NC(=O)Nc2cccc(Cl)c2)n1`, the activation factor came out at 1.11 and the activity change, negative = activation was -11.1% (inactive).
On to `Cc1ccccc1NC(=O)NCCCN1CCN(c2ccccc2)CC1`, for which the activation factor was determined as 1.27 and the activity change, negative = activation was -27.2% (inactive).
In the case of `FC(F)Sc1ccc(NC(=S)NCC2CCCCC2)cc1`, the activation factor amounted to 1.45 and the activity change, negative = activation was -44.6% (inactive).
Regarding `COC(=O)c1cn(CC(=O)NC2CCCCC2)c2ccccc12`, the activation factor was 1.04 and the activity change, negative = activation is -3.9% (inactive).
Consider `COc1ccccc1C(=O)Nc1cccc(SC)c1`, for which the activation factor was found to be 1.12 and the activity change, negative = activation was -11.6% (inactive).
With `C1CN(c2nc3nonc3n3nnnc23)CCO1`, the activation factor was found to be 0.972 and the activity change, negative = activation was 2.75% (inactive).
For the compound `CCOC(=O)C1=C(C)N(C[C@@H]2CC[C@@H](Cc3ccc(-c4ccccc4)cc3)O2)C(=O)NC1c1ccc(-c2ccccc2)cc1` (some centres undefined), the activation factor stood at 1.12 and the activity change, negative = activation was -12.1% (inactive).
In the case of `O=C(CCN1C(=O)c2ccccc2C1=O)NC(=S)Nc1cccc(Cl)c1`, the activation factor worked out at 0.956 and the activity change, negative = activation is 4.4% (inactive).
Turning to `COc1ccc(CCNC(=O)c2ccc(Cl)cc2)cc1`, the activation factor came out at 1.08 and the activity change, negative = activation is -8.2% (inactive).
As to `Cc1onc(-c2ccccc2)c1C(=O)Nc1ccnn1C1CCCCC1`, the activation factor came to 0.923 and the activity change, negative = activation was 7.65% (inactive).
For the compound `O=C(Nc1cccc(-c2cccc(Cl)c2)c1)C1CCN(C2CCC2)CC1`, the activation factor is 3.94 and the activity change, negative = activation is -294% (active).
In the case of `C=CCn1cc(CN2CCC(C(=O)Nc3cccc(-c4cccc(Cl)c4)c3)CC2)c(C)n1`, the activation factor is 3.74 and the activity change, negative = activation is -274% (active).

These data come from PubChem BioAssay AID434970 (Sanford-Burnham Center for Chemical Genomics, 2010).
